From PubChem BioAssay (NCI) come the findings set out here.

The panel holds about 83,000 compounds, 20% with a hit somewhere; the sample as a whole holds those more often.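 Interpretation: 100, growth as untreated; towards 0, rising growth inhibition; 0, no net growth; 0 to -100, cell death. Compounds scoring below 10 were considered active.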 Values without a mark were called inactive. Activity calls are given as the source filed them.

The test system of this assay is MDA-MB-468 breast. Description: NCI-60 one-dose screen, 48 h (100 = growth as untreated, 0 = no growth, -100 = all killed). The note with it: 10 µM unless noted.
On to `CC(=O)OC[C@]12CC[C@@H]([C@@H](C)C(N)=O)[C@@H]1[C@H]1CC[C@@H]3[C@@]4(C)CC[C@H](OC(C)=O)C(C)(C)[C@@H]4CC[C@@]3(C)[C@]1(C)CC2`, for which the growth is -40.4% [100 µM] (active). With `O=C1c2cc3c(cc2-c2c1c1ccc(Cl)cc1c(=O)n2CCCN1CCOCC1)OCO3` the figure was 31.6%. The figure for `Cc1ccc2ccc3ccc(C)nc3c2n1.Cc1ccc2ccc3ccc(C)nc3c2n1.Oc1c(Cl)cc(Cl)c2ccc(CN3CCCCC3)nc12.[Ru]` is -80% (active). The figure for `CC1(C)OC2[C@@H](CNC(=O)NC(=O)NC(=O)CI)O[C@@H](n3cnc4c(NC(=O)Nc5ccccc5)ncnc43)[C@H]2O1` (stereo partly specified) is 64%; for `COc1c(N2CC3CCCNC3C2)c(F)cc2c(=O)c(C(=O)N/N=C/c3ccc4c(c3)OCO4)cn(C3CC3)c12` (stereo unspecified) it is 63.1%; for `ClC1=C(Cl)C(Cl)=C(Cl)C1=Cc1ccc(Cl)cc1Cl` it is -74.9% (active). `O=C(CSc1nccc(Nc2ccc(S(=O)(=O)Nc3nccs3)cc2)n1)c1ccc(F)cc1`: the growth was 98.6%. The figure for `CNC(=O)c1ccc(Nc2ncc(C(F)(F)F)c(NCc3nccnc3N(C)S(C)(=O)=O)n2)cc1` is -50.1% (active); for `COc1ccc(C(=O)c2c(N)c(C#N)cn2-c2ccccc2OC)cc1` it is 31%. In the case of `COc1ccc(/C(=C2\O[C@@H]([C@H](O)CO)[C@H]3OC(C)(C)O[C@@H]23)c2cc(OC)c(OC)c(OC)c2)cc1O`, the growth was 107%.

`N#CC1=C(N)Oc2c(sc3c(Br)cccc23)C1c1ccc(Cl)cc1` (stereo unspecified): the growth was 1.22% (active). The figure for `O=c1ccn(Cc2cn(-c3c4ccccc4nc4ccccc34)nn2)c(=O)[nH]1` is -50.8% (active). The figure for `O=C(NCc1cccc(C(F)(F)F)c1)[C@H](CCC(=O)N1CCN(C2CCCCC2)CC1)N1C(=O)[C@@H](N2C(=O)OC[C@@H]2c2ccccc2)[C@H]1/C(Cl)=C/c1ccccc1` is -5.16% (active).

Take `Cc1nn2c(/C=C3/C(=O)Nc4ccc(Cl)cc43)c(-c3ccccc3)nc2s1`: the growth is 35.7%. The figure for `O=C(O)[C@@H]1[C@H]2C[C@H]3c4[nH]c5ccccc5c4CCN3C[C@@H]2CC[C@@H]1O` is 104%; for `O=C1/C(=C\c2ccc(F)cc2)CN(C(=O)c2ccccc2F)C/C1=C\c1ccc(F)cc1` it is -74% (active); for `CCc1c2c(nc3ccc(OC(=O)NCc4ccc(B5OC(C)(C)C(C)(C)O5)cc4)cc13)-c1cc3c(c(=O)n1C2)COC(=O)[C@]3(O)CC` it is -33.9% (active). With `C=C(C)[C@@H]1CC[C@]2(/C=N/Nc3ccncc3)CC[C@]3(C)[C@H](CC[C@@H]4[C@@]5(C)CCCNC(C)(C)[C@@H]5CC[C@]43C)[C@@H]12` the figure was 83.7%; with `CCOC(=O)Nc1nccs1`, 120%.

On to `Cc1ccc(/C=C2\Oc3ccc(O)c(O)c3C2=O)cc1`, for which the growth was 58.3%. The figure for `C=C(C)[C@@H]1CCC[C@]2(C(=O)N3CCN(C)CC3)CC[C@]3(C)[C@@H](CC[C@@H]4[C@@]5(C)CC/C(=N\NC(=O)c6ccncc6)C(C)(C)[C@@H]5CC[C@]43C)[C@@H]12` is 113%. With `CC(C)(C)OC(=O)NC(CSCc1ccccc1)C(=O)ON1C(=O)CCC1=O` (stereo unspecified) the figure was 115%; with `N/N=C(/Cc1ccccc1)NNC(N)=S`, 115%.

Take `COc1cc2nc(Cl)nc(Nc3cccc(C(=O)/C=C/c4ccc(Cl)cc4)c3)c2cc1OC`: the growth was 63.8%. Consider `CCN(CC)CCOc1ccc(Nc2ncc3cc(-c4c(Cl)cccc4Cl)c(=O)n(CCOC)c3n2)cc1`, for which the growth is 3.97% (active). The figure for `O=C1/C(=C/c2ccc([N+](=O)[O-])cc2)COc2ccc(O)cc21` is 77.3%; for `COc1ccc2cc(-c3cnc4nonc4n3)ccc2c1` it is -2.09% (active). The figure for `CCNC(=O)C1CCCN1C(=O)C(CCCN=C(N)N)NC(=O)C(CC(C)C)NC(=O)C(CC(C)C)NC(=O)C(Cc1ccc(O)cc1)NC(=O)C(CO)NC(=O)C(Cc1c[nH]c2ccccc12)NC(=O)C(Cc1cnc[nH]1)NC(=O)C1CCC(=O)N1` (stereo unspecified) is 87.4%. The figure for `NS(=O)(=O)c1ccc(CCN2C(=O)C=CC2=O)cc1` is 103%. As for `O=C(NC1CCCCC1)C(c1cccs1)N(CCc1ccccc1)C(=O)c1ccco1` (stereo unspecified), the growth is 94.1%.

`Clc1ccc(N2CCN(CCCN3CCN(c4cccc(Cl)c4)CC3)CC2)cc1`: the growth is 23.5%.
